Sampled rows, rich in hits. Any-hit rate of the full collection: about 1.8%.
Mito fusion yeast = mitochondrial division inhibition or fusion activation; S. cerevisiae fusion-defective mutant growth rescue, CellTiterGlo 48 h; Potency, µM (highest dose often 46.1 µM), usual class: activators; 320,000 tested, 0.23% active; also: nearly all actives have a fitted effect of over 45% in size
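Luminescent cell viability in 1536-well qHTS format served as the measure of rescued growth in ts fusion-mutant S. cerevisiae cultured on non-fermentable YPEG for 48 hours at 37C.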
Glioma ERSR ind = ER stress response induction in glioma; U87-MG GRP78 promoter luciferase reporter, 16 h; 420,000 tested, 0.02% active; Potency, µM, actives largely listed as activators; also: series mostly up to about 76 µM; nearly all actives have a fitted effect of over 35% in size
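Stably transfected U87-MG glioma cells carrying a GRP78-based luciferase sensor; 16 h compound incubation. Luminescence end-point read 10 min after Bright-Glo addition at room temperature.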
ClpP mod = qHTS Assay for Activators of ClpP | ATP-dependent Clp protease proteolytic subunit (Bacillus subtilis (strain 168)), P80244 | purified B. subtilis ClpP, FRET peptide cleavage, 20 min | Potency, µM (titrated, usually from 57.5 µM) | 340,000 tested, 1.9% active | AID 651965, 2013; active = well fitted falling curve with a large enough effect; inconclusive = small, poorly fitted or top-dose-only effect; inactive = no such curve, though single readings can be large or run the other way; also: the source files actives as falling curves though it sought activators and does not explain the sign; nearly all actives have a fitted effect of over 65% in size
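ClpP 10 microg/mL final, pH 8 Tris/KCl buffer with BSA, glycerol, Tween-20; compound pinned in; FRET-FV substrate; RT 20 min; Ex320/Em430; ΔFRET vs ADEP 5.8 microM, DMSO, no enzyme.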
TCR act = activates T cell receptor signaling; primary human leukocytes, anti-CD3, IL-2 HTRF, 48 h; AID 504894; Potency, µM (series often up to 9.22 µM), hits mostly activators; 330,000 tested, under 10 active
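Using a-CD3 beads without co-stimulation, primary human leukocytes were exposed to compounds for 48 hr. An HTRF IL-2 kit measured the cytokine, with europium-to-d2 energy transfer producing emission at 665nm upon 320nm excitation.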
A-T KAP1 phos = candidate therapy for ataxia-telangiectasia | F2112 A-T fibroblasts, KAP-1 phosphorylation AlphaLISA; neocarzinostatin DNA damage 30 min before lysis | Potency, µM (series often up to 57.5 µM), most hits filed as activators | 320,000 tested, 0.19% active | AID 485349; also: nearly all actives have a fitted effect of over 45% in size
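hTERT-immortalized A-T patient fibroblasts (F2112), 500 cells/well in OPTI-MEM, 1% FBS, got compounds for 60 min, then NCS for 30 min at 37C. Lysates were then assayed for phospho-KAP-1 by AlphaLISA (anti-pKAP1 donor, anti-KAP1 acceptor beads), 6 hr at 25C.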
MBNL1 CUG block = MBNL1-poly(CUG) RNA binding inhibition | Q9NR56 | TR-FRET MBNL1-His/biotin-(CUG)12 binding, 665/545 ratio | Potency, µM (highest dose often 57.5 µM), most hits filed as inhibitors | 280,000 tested, 0.036% active | AID 2675; active = well fitted inhibition curve with a large enough effect in the signal ratio, with a control signal flat, not every such curve was filed as active; inconclusive = small, poorly fitted or top-dose-only effect, or effect the other way, or a change in a side signal; inactive = no such curve, though single readings can be large or run the other way; the % refers to the signal ratio
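TR-FRET readout: Ex 340 nm, 665/545 nm emission ratio, normalized to buffer-only (basal) and MBNL1-(CUG)12 controls. Complex of MBNL1-His with Biotin-(CUG)12, compounds 92 nM–58 uM, incubated 60 min at room temperature.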
Hits are given with their value; 0 = inactive; ? = inconclusive; - = not tested or not shown; [ ] = another dose, or the depositor's remark. Unless noted, calls follow the shape of the dose curve; as a rule, active = well fitted curve in the direction sought with a large enough effect; inconclusive = small, poorly fitted or top-dose-only effect, or another doubt; inactive = no such curve, though single readings can be large; an effect the other way counts as inactive or inconclusive.

SMILES | Mito fusion yeast | Glioma ERSR ind | ClpP mod | TCR act | A-T KAP1 phos | MBNL1 CUG block
CCc1c(C)c2ccc(OCC(N)=O)cc2oc1=O | 0 | 0 | 6.3µM | 0 | 0 | 0
C=C(COC(=O)CCC(=O)O)CC1CC(O)[C@]2(C)OC3CC4OC5C[C@]6(C)O[C@]7(C)CCC8OC9C[C@]%10(C)OC%11C(C)=CC(=O)OC%11CC%10OC9C[C@@H](C)C8OC7CC6O[C@]5(C)C/C=C\C4OC3CC2O1 (stereo partly specified) | 16µM | 0 | 0 | 0 | 0 | 0
CC1CCC(C(C)C)C(OC(=O)COC(=O)c2ccccc2N)C1 (stereo unspecified) | ? | 0 | 28µM | 0 | ? | 0
CC1CC2CCC(O2)C(C)C(=O)OC(C)CC2CCC(O2)C(C)C(=O)OC(C)CC2CCC(O2)C(C)C(=O)OC(C)CC2CCC(O2)C(C)C(=O)O1 (stereo unspecified) | - | 0 | - | - | - | -
NC1CCCC[C@H]1N (stereo partly specified) | - | 0 | - | - | - | -
c1ccc(CCCN2CCN(CCOC(c3ccccc3)c3ccccc3)CC2)cc1 | 7.3µM | 0 | 0 | 0 | - | -
CCOc1ccc(-c2c(C)n(-c3ccc(OCC)cc3)c3[n+]2CCCCC3)cc1 | 0 | 0 | - | 0 | 18µM | 0
BrCC1C[n+]2c(SCc3ccccc3)nc3sc4c(c3c2O1)CCCC4 (stereo unspecified) | 0 | 0 | 0 | 0 | 40µM | 0
Cc1ccc(N2C(=O)NC(=O)/C(=C/C=C/c3ccco3)C2=O)cc1 | 0 | 0 | 0 | 0 | 0 | ?
Cc1c(N=Cc2c(O)n(Cc3ccccc3)c(=O)[nH]c2=O)c(=O)n(-c2ccccc2)n1C | 0 | 0 | - | 0 | 0 | 0[11.5 µM]
COc1cccc(C2(O)CCSCC2CN(C)C)c1 (stereo unspecified) | 0 | 0 | 3.5µM | 0 | 0 | 0
Nc1ccccc1C(=O)OCCOc1ccccc1 | 0 | 0 | 28µM | 0 | 0 | 0
CC(C)c1cc2c(c(O)c1O)[C@@]1(C(=O)O)CCCC(C)(C)[C@@H]1CC2 | - | 0 | - | - | - | -
CC1=NN(c2ccccc2)C(=O)C1/C=C1\C(=O)NC(=O)N(c2cc(C)cc(C)c2)C1=O (stereo unspecified) | 0 | 0 | 25µM | 0 | 0 | 0
Nc1c2c(nc3sc4c(c13)CCCCC4)CCCC2 | 0 | 0 | 0 | 0 | 0 | 0
Cc1ccc(-c2cc(-c3ccc(C)cc3)[n+](C)o2)cc1 | 0 | 0 | 14µM | 0 | 0 | 0[11.5 µM]
CC1=CC(=O)OC2CC3OC4C[C@@H](C)C5OC6CC7O[C@]8(C)C/C=C\C9OC%10CC%11OC(CC(C)CO)CC(O)[C@]%11(C)OC%10CC9OC8C[C@]7(C)O[C@]6(C)CCC5OC4C[C@]3(C)OC12 (stereo partly specified) | 0 | 0 | 0 | 0 | 0 | 0
CC[C@@H](O)C(C[C@@H](C)N(C)C)(c1ccccc1)c1ccccc1 | - | 0 | - | - | - | -
Cc1ccc(-c2cc(-c3ccc(C)cc3)[n+](-c3ccccc3)c(-c3ccc(C)cc3)c2)cc1 | 0 | 0 | 0 | 0 | 0 | -
Cc1cc(C)cc(N2C(=O)NC(=O)/C(=C\C=C\c3ccco3)C2=O)c1 | 0 | 0 | 16µM | 0 | 0 | 0
C[C@@H]1C(=O)O[C@H]2C[C@@]34[C@H]5C[C@@H](C(C)(C)C)[C@]36[C@H](OC(=O)[C@H]6O)O[C@]4(C(=O)O5)[C@]21O | - | 0 | - | - | - | -
CCOc1ccc(-n2nc3c(=S)[nH]nc(C)c3c2C)cc1 | 0 | 0 | 0 | 0 | 0 | ?
Cc1c(C)c2ccc(OCC(=O)N3CCC(C(=O)O)(c4ccccc4)CC3)cc2oc1=O | 0 | 0 | 0 | 0 | 0 | 0
CC(=O)C1C(N2CC2)CC2C3CCC4=CC(=O)CCC4(C)C3CCC21C (stereo unspecified) | - | 0 | 14µM | 0 | - | -
Cc1c(N=Cc2c(O)n(Cc3ccco3)c(=O)[nH]c2=O)c(=O)n(-c2ccccc2)n1C | 0 | 0 | 11µM | 0 | 0 | 0
CN[C@H](C)Cc1ccccc1 | - | 0 | - | - | - | -
